Results filed as inconclusive are left out. A call without a number means that no potency is given here. Calls of active or inactive are those of the source. Calls follow the shape of the dose curve; as a rule, active = well fitted curve in the direction sought with a large enough effect; inconclusive = small, poorly fitted or top-dose-only effect, or another doubt; inactive = no such curve, though single readings can be large; an effect the other way counts as inactive or inconclusive.
Assay: qHTS of pediatric cancer cell lines to identify multiple opportunities for drug repurposing: Primary screen for NB-EBc1 cells (AID 1347095)
Settings: NB-EBc1 neuroblastoma viability, CellTiter-Glo luminescence, 48 h; series mostly up to 46 µM
Method in brief: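 CRCs from 8- or 11-point titrations (lowest final 0.59 nM NPC, 0.78 nM MIPE). Cell viability: CellTiter-Glo after 48 h incubation, 15 min room-temperature development, luminescence imaging.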
Potency is read from the fitted curve at half-maximal effect.

| Structure (SMILES) | Potency |
| --- | --- |
| O=C(Nc1nnc(-c2ccco2)o1)c1cc(-c2ccccc2)nc2ccccc12 | 8.33 µM (active) |
| Nc1nc(=O)n([C@H]2C[C@H](O)[C@@H](CO)O2)cc1F | 3.72 µM (active) |
| C[C@H]1[C@@H](OC(=O)CCC(=O)O)O[C@@H]2O[C@@]3(C)CC[C@@H]4[C@H](C)CC[C@@H]1[C@@]24OO3 | 1.66 µM (active) |
| OC[C@@H](O)[C@@H](O)[C@H](O)[C@@H](O)CO | inactive |
| CC(C)c1cc(C(C)C)c(CC(=O)NS(=O)(=O)Oc2c(C(C)C)cccc2C(C)C)c(C(C)C)c1 | 14.8 µM (active) |
| C[C@H](NC(=O)C(C#N)=Cc1cccc(Br)n1)c1ccccc1 | 7.43 µM (active) |
| COC(=O)[C@@H]1[C@H]2C[C@@H]3c4[nH]c5ccccc5c4CCN3C[C@@H]2CC[C@@H]1O | inactive |
| CCN(C(=O)c1c(O)c2c(Cl)cccc2n(C)c1=O)c1ccccc1 | inactive |
| CC(C)(O)CC[C@@H](O)[C@](C)(O)[C@H]1CC[C@@]2(O)C3=CC(=O)[C@@H]4C[C@@H](O)[C@@H](O)C[C@]4(C)[C@@H]3CC[C@]12C | inactive |
| CCS(=O)(=O)Nc1ccc2[nH]c(O)c(C(=Nc3ccc(CN4CCCCC4)cc3)c3ccccc3)c2c1 | 0.187 µM (active) |
| c1coc(CNc2ncnc3nc[nH]c23)c1 | inactive |
| CCCCOc1ccc(C(=O)Nc2ccc(F)cc2F)cc1 | inactive |
| CC[C@H]1OC(=O)[C@H](C)[C@@H](O[C@H]2C[C@@](C)(OC)[C@@H](O)[C@H](C)O2)[C@H](C)[C@@H](O[C@@H]2O[C@@H](C)C[C@H](N(C)C)[C@@H]2O)[C@](C)(O)C[C@@H](C)C(=O)[C@H](C)[C@@H](O)[C@]1(C)O | inactive |
| CCNC(=O)c1cc2c(-c3cc(OCCN4CCCC4)c(Cl)cc3Cl)nc(N)nc2s1 | 0.935 µM (active) |
| CC(=O)O[C@H]1C[C@@H]2CC[C@H]3[C@H]4C[C@H]([N+]5(C)CCCCC5)[C@@H](OC(C)=O)[C@@]4(C)CC[C@@H]3[C@@]2(C)C[C@H]1N1CCCCC1 | inactive |
| CC(C(C)N1CC(=O)NC(=O)C1)N1CC(=O)NC(=O)C1 (stereo unspecified) | 0.264 µM (active) |
| CC(=O)OC[C@@H]1O[C@@H](n2ccc(=O)[nH]c2=O)[C@H](OC(C)=O)[C@H]1OC(C)=O | inactive |
| Cc1cnc(NC(=O)Nc2cc(Br)c(C)cc2OC[C@@H]2CNCCO2)cn1 | 1.05 µM (active) |
| CON=C(C(=O)N[C@@H]1C(=O)N2C(C(=O)O)=C(CSC(=O)c3ccco3)CS[C@H]12)c1csc(N)n1 | inactive |
| Nc1ncn([C@@H]2O[C@H](CO)[C@@H](O)[C@@H]2O)c(=O)n1 | 16.6 µM (active) |

Assay: qHTS of pediatric cancer cell lines to identify multiple opportunities for drug repurposing: Primary screen for U-2 OS cells (AID 1347096); also: nearly all actives have a fitted effect of over 50% in size
Settings: U-2 OS viability, CellTiter-Glo luminescence, 48 h; series mostly up to 46 µM
Method in brief: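 Cells (500-1,000/well) in growth media were settled 5 h at 37 degrees C, then given compounds for 48 h. Viability was read as CellTiter-Glo luminescence. Primary runs used MIPE at 11 points (0.78 nM-46 µM) and NPC at 8 points (0.59 nM-46 µM); follow-ups used 11 points.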

| Structure (SMILES) | Potency |
| --- | --- |
| OCC(O)C(O)C(O)CO (stereo unspecified) | inactive |
| Nc1nc(=O)n([C@H]2C[C@H](O)[C@@H](CO)O2)cc1F | inactive |
| C[C@H]1[C@@H](OC(=O)CCC(=O)O)O[C@@H]2O[C@@]3(C)CC[C@@H]4[C@H](C)CC[C@@H]1[C@@]24OO3 | inactive |
| Cc1cnc(Nc2ccc(CN3CCOCC3)cc2)nc1Nc1cccc(S(=O)(=O)NC(C)(C)C)c1 | 7.43 µM (active) |
| OC[C@@H](O)[C@@H](O)[C@H](O)[C@@H](O)CO | inactive |
| CC(C)c1cc(C(C)C)c(CC(=O)NS(=O)(=O)Oc2c(C(C)C)cccc2C(C)C)c(C(C)C)c1 | inactive |
| COC(=O)[C@@H]1[C@H]2C[C@@H]3c4[nH]c5ccccc5c4CCN3C[C@@H]2CC[C@@H]1O | inactive |
| C=C(C)[C@@H]1CC[C@]2(C(=O)O)CC[C@]3(C)[C@H](CC[C@@H]4[C@@]5(C)CC[C@H](O)C(C)(C)[C@@H]5CC[C@]43C)[C@@H]12 | inactive |
| CC(C)C[C@H](NC(=O)[C@@H](NC(=O)c1cccc(-c2ccccc2)n1)[C@@H](C)O)B(O)O | 0.148 µM (active) |
| CC(C)(O)CC[C@@H](O)[C@](C)(O)[C@H]1CC[C@@]2(O)C3=CC(=O)[C@@H]4C[C@@H](O)[C@@H](O)C[C@]4(C)[C@@H]3CC[C@]12C | inactive |
| CCS(=O)(=O)Nc1ccc2[nH]c(O)c(C(=Nc3ccc(CN4CCCCC4)cc3)c3ccccc3)c2c1 | 5.9 µM (active) |
| c1coc(CNc2ncnc3nc[nH]c23)c1 | inactive |
| CCCCOc1ccc(C(=O)Nc2ccc(F)cc2F)cc1 | inactive |
| CC[C@H]1OC(=O)[C@H](C)[C@@H](O[C@H]2C[C@@](C)(OC)[C@@H](O)[C@H](C)O2)[C@H](C)[C@@H](O[C@@H]2O[C@@H](C)C[C@H](N(C)C)[C@@H]2O)[C@](C)(O)C[C@@H](C)C(=O)[C@H](C)[C@@H](O)[C@]1(C)O | inactive |
| CC(Cc1ccc(O)c(O)c1)(NN)C(=O)O (stereo unspecified) | inactive |
| CCNC(=O)c1cc2c(-c3cc(OCCN4CCCC4)c(Cl)cc3Cl)nc(N)nc2s1 | inactive |
| CC(=O)O[C@H]1C[C@@H]2CC[C@H]3[C@H]4C[C@H]([N+]5(C)CCCCC5)[C@@H](OC(C)=O)[C@@]4(C)CC[C@@H]3[C@@]2(C)C[C@H]1N1CCCCC1 | inactive |
| CC(C)(O)[C@H]1CC[C@@](C)([C@H]2[C@@H](O)C[C@@]3(C)[C@@H]4C[C@H](O[C@@H]5O[C@H](CO)[C@@H](O)[C@H](O)[C@@H]5O)[C@H]5C(C)(C)[C@@H](O[C@@H]6OC[C@@H](O)[C@H](O)[C@@H]6O)CC[C@@]56C[C@@]46CC[C@]23C)O1 | inactive |
| O=C(Nc1ccc(Oc2ccnc3[nH]ccc23)c(F)c1)c1cccn(-c2ccc(F)cc2)c1=O | inactive |
| CC(C(C)N1CC(=O)NC(=O)C1)N1CC(=O)NC(=O)C1 (stereo unspecified) | inactive |
| CC(=CC(=O)Nc1ccccc1C(=O)O)c1ccc2ccccc2c1 | inactive |
| C[C@H](NC(=O)[C@@H](O)c1cc(F)cc(F)c1)C(=O)N[C@@H]1C(=O)N(C)c2ccccc2-c2ccccc21 | inactive |
| O=S(=O)(O)CCSSCCS(=O)(=O)O | inactive |
| CON=C(C(=O)N[C@@H]1C(=O)N2C(C(=O)O)=C(CSC(=O)c3ccco3)CS[C@H]12)c1csc(N)n1 | inactive |
| CC(=O)C1=C(O)C=C2Oc3c(C(C)=O)c(O)c(C)c(O)c3C2(C)C1=O (stereo unspecified) | inactive |
| C[C@]12C=CC(=O)N[C@@H]1CC[C@H]1[C@H]3CC[C@@H](C(=O)Nc4cc(C(F)(F)F)ccc4C(F)(F)F)[C@@]3(C)CC[C@@H]12 | inactive |

— PubChem BioAssay (NCATS)
